Assay results as given in PubChem BioAssay (Tox21).
Values joined by “and” are separate entries in the source; they are usually repeats but may differ in a detail not shown here. Equal entries are not always repeated. Records with an inconclusive call do not appear. Unmarked numbers belong to inactive results. Active and inactive are the calls of the source. Calls come from the whole dose curve; as a rule, active = well fitted cell-killing curve with a large enough effect in the repeat runs; inconclusive = weak or mixed curves; inactive = no such curve, though single readings can be large or run the other way.

Experiment: qHTS assay to identify small molecule agonists of the peroxisome proliferator-activated receptor delta (PPARd) signaling pathway - cell viability counter screen (AID 743211); note: nearly all actives have a fitted effect of over 55% in size
Settings: PPARd-bla HEK293H viability, CellTiter-Glo luminescence, 17 h; series mostly up to 62.6 µM; activity change, negative = cytotoxicity: at the top concentration
Excerpt: U.S. Tox21 Program National Center for Advancing Translational Sciences [NCATS] NIH Chemical Genomics Center [NCGC] U.S. Environmental Protection Agency [EPA] National Institutes of Environmental Health Sciences [NIEHS] National Toxicology Program [NTP] U.S. Food and Drug Administration [FDA] Tox21 Assay Overview: The peroxisome proliferator-activated receptors (PPARs) are lipid-activated transcription factors of the nuclear receptor superfamily with three distinct subtypes namely PPAR alpha, PPAR delta (PPARd) and PPAR gamma. All these subtypes heterodimerizes with Retinoid X receptor (RXR) and have different physiological functions. […] To identify the compounds that activate PPAR-delta signaling, GeneBLAzer PPAR delta UAS-bla HEK293H cell line (Invitrogen, Carlsbad, CA, USA) containing a beta-lactamase reporter gene under the control of an Upstream Activator Sequence (UAS) was used to screen the Tox21 compound library. The cytotoxicity of the Tox21 compound library against the PPARd-bla cell line was tested in parallel by measuring the cell viability using CellTiter-Glo assay (Promega, Madison, WI) in the same wells.
Tox21 Assay Protocol Summary: PPARd-bla cells were dispensed at 3000 cells/6uL/well in 1536-well black wall/clear bottom plates using a Multidrop Combi (Thermo Fisher Scientific, Waltham, MA) dispenser. After the assay plates were incubated at 37 C and 5% CO2 for 5 h, 23 nL of compounds dissolved in DMSO, positive controls or DMSO only was transferred to the assay plate by a Pintool station (Kalypsys, San Diego, CA). The assay plates were incubated at 37C for 17 h. After 1 uL of LiveBLAzerTM B/G FRET substrate was added using a Bioraptr Flying Reagent Dispenser (FRD) workstation (Beckman Coulter, Indianapolis, IN, USA), the plates were incubated at room temperature for 2 h, and fluorescence intensity was measured by an Envision plate reader (PerkinElmer, Shelton, CT). For cell viability readout that measures cytotoxicity, 3 ul/well of CellTiter-Glo reagent was added into the assay plates using a Bioraptr FRD. After 30 min incubation at room temperature, the luminescence intensity in the plates was measured using a ViewLux plate reader (PerkinElmer).
% is set by controls: 0 for no effect and ±100 for the full control effect; potency is the fitted concentration of half-maximal effect.

SMILES | activity change, negative = cytotoxicity | Potency
CCCC(=O)OCOC(=O)C1=C(C)NC(C)=C(C(=O)OC)C1c1cccc(Cl)c1Cl (stereo not given) | 3.17% | 
CC(CO)Oc1ccccc1 (stereo not given) | 0.601% [at 81.1 µM] | 
COc1cccc(OC)c1C(=O)O | -6.2% | 
CC(C)(C)c1ccc(C(O)CCCN2CCC(C(O)(c3ccccc3)c3ccccc3)CC2)cc1 (stereo not given) |  | 10.6 µM (active)
CC(C(=O)O)c1ccc2c(c1)[nH]c1ccc(Cl)cc12 (stereo not given) | -2.19% | 
O=C1c2ccccc2C(=O)N1SC1CCCCC1 |  | 48.9 µM (active) and 49 µM (active)
Cc1ccc(-c2ccccc2)cc1 | 7.44% | 
NC[C@H]1O[C@H](O[C@H]2[C@H](O[C@@H]3O[C@H](CO)[C@@H](O)[C@H]3O)C(O)[C@H](N)C[C@@H]2N)[C@H](N)[C@@H](O)[C@@H]1O (stereo not given in full) | 8.47% [at 13.2 µM] | 
Cc1cc(C(C#N)c2ccc(Cl)cc2)c(Cl)cc1NC(=O)c1cc(I)cc(I)c1O (stereo not given) |  | 29.8 µM (active)
CC(C)NC[C@@H](O)COc1ccc(CC(N)=O)cc1 | 19.2% | 
C/C=C/C=C/COC(=O)C(C)C | 3.34% | 
O=C1C(c2[nH]c3ccc(S(=O)(=O)O)cc3c2O)=Nc2ccc(S(=O)(=O)O)cc21 | -4.01% | 
Cc1cc(=O)oc2cc(O)cc(O)c12 | 8% [at 81.1 µM] | 
CCC(CC)C(C)CCOC(C)=O (stereo not given) | -10.7% | 
FC(F)(F)c1cccc(Cl)c1 | 4.6% | 
C=Cc1ccccc1C=C | -0.261% [at 232 µM] | 
O=C(O)Cc1ccc2c(c1)C(=O)c1ccccc1CO2 | 3.61% | 
O=S(=O)(O)c1ccccc1/C=C/c1ccc(-c2ccc(/C=C/c3ccccc3S(=O)(=O)O)cc2)cc1 | 2.7% | 
OC[C@H]1O[C@H](O[C@H]2O[C@H](CO)[C@@H](O)[C@H](O)[C@H]2O)[C@H](O)[C@@H](O)[C@@H]1O | 1.17% [at 81.1 µM] | 
Clc1sc(Cl)c(Cl)c1Cl | 3.67% | 

SMILES | activity change, negative = cytotoxicity | Potency
CC1(C)CCC[C@]2(C)[C@H]3CCO[C@]3(C)CC[C@@H]12 | 5.85% | 
CN(C)C(=O)COC(=O)Cc1ccc(OC(=O)c2ccc(N=C(N)N)cc2)cc1 | 2.79% | 
CCCCCCCCCCCCCCCC[N+](C)(C)CC |  | 21.9 µM (active) and 29.8 µM (active)
CCC(=O)OC(=O)CC | 4.92% | 
O=C(O)CCN(C1(C(=O)NO)CCCC1)S(=O)(=O)c1ccc(Oc2ccc(F)cc2)cc1 | -1.26% | 
Cc1cc(C)c(/C=C2\C(=O)Nc3ccccc32)[nH]1 | -10% | 
CCCCOC(=O)CC | -2.67% | 
CCCCCCCCCCCC(=O)OCC(C)OC(=O)CCCCC(=O)O (stereo not given) | -8.17% | 
CC(=O)OCC=C(C)C | 2.34% | 
Cc1c2ccccc2c(C)c2c1ccc1ccccc12 |  | 48.5 µM (active) and 38.9 µM (active)
C1CCC(SSC2CCCCC2)CC1 | 3.13% | 
Oc1ccccc1O |  | inactive
[Cl][Pt-2]([Cl])([Cl])[Cl] | -6.56% [at 81.1 µM] | 
Nc1cc(Cl)c(O)c(Cl)c1 | -32.7% | 
Cc1c(C)c2c(c(C)c1O)CC[C@@](C)(CCC[C@H](C)CCC[C@H](C)CCCC(C)C)O2 | 0.369% [at 81.1 µM] | 
NC(=O)c1cccc([N+](=O)[O-])c1 | 3.72% | 
CN(C)Cc1ccccc1O | -2.75% | 
CCCCC(CC)COC(=O)CCCCC(=O)OCc1ccccc1 (stereo not given) | -1.98% | 
O=C(O)c1cccc(C(F)(F)F)c1 | 1.02% | 
Cc1ccc(C)cc1 | 5.97% | 
